Experimental data from PubChem BioAssay AID837 (The Scripps Research Institute Molecular Screening Center, 2007).
The source made the active and inactive calls.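 How the source made its calls: active means relative FRET score above 0.01, or acceptor fluorescence over 30% below the sample-well median; inactive means the rest.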

Molecular target: Protein Rev (Human immunodeficiency virus type 1 group M subtype B (isolate WMJ22)) (UniProt P05866)
Assay: HIV-1 Rev-RRE binding inhibitors, retest, confirmation, biochemical, FRET, acceptor and relative FRET calls (AID 837);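 further: relative FRET combines rise in Cy5 acceptor with fall in fluorescein donor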
Conditions: Fl-Rev peptide / Cy5-RRE RNA FRET, 1536-well; at 8 µM

Protein Rev (Human immunodeficiency virus type 1 group M subtype B (isolate WMJ22)), sequence (P05866 whole entry, looked up): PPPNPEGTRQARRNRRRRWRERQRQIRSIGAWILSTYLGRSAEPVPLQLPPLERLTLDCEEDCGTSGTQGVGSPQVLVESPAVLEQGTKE

Row | SMILES | outcome
1 | Cc1ccc(-c2nc(N(C)C3CCN(C)CC3)c3ccccc3n2)cc1 | inactive
2 | COc1ccc(CCNC(C)CCc2ccc(OC)cc2)cc1 (stereo not given) | active
3 | COc1ccc(CCNCc2ccc(SC)cc2)cc1 | inactive
4 | CN1C2CCC1CC(OC(=O)c1cc(Cl)cc(Cl)c1)C2 (stereo not given) | inactive
5 | CC(NC1CCCCC1)C(O)C12CC3CC(CC(C3)C1)C2 (stereo not given) | inactive
6 | COc1ccc(CCC(C)NCCc2ccccc2)cc1 (stereo not given) | inactive
7 | CC1CCC(NCCc2ccc3c(c2)OCO3)CC1 (stereo not given) | inactive
8 | c1ccc(C(OCCN2CCNCC2)c2ccccc2)cc1 | inactive
9 | CNCC(O)c1cccc(OC(=O)c2ccccc2C)c1 (stereo not given) | inactive
10 | OC(Cc1ccccc1)(c1ccccc1)C1CN2CCC1CC2 (stereo not given) | inactive
